“And” between values parts separate entries of the source, which are not always exact repeats. Identical values can stand only once. Counter-ions that a name gives are not always drawn.
Experiments:
Assay in all cases: cell viability relative to vehicle control; higher = less cytotoxic
Details in all cases: 10 µM
[1] = tested on: K562
Outline: (§1)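 CRISPR-edited mutant clones and isogenic wild-type clones from four leukaemia lines were screened against Selleck bioactive, kinase and epigenetic probe libraries, with identity-inconsistent compounds excluded. Each compound was acoustically dispensed at a single 10 µM dose into 384-well plates holding 2000 cells in 50 µL medium per well. After 48 h the supernatant was removed and CellTiter-Glo luminescence was read. Viability was expressed as percent of the on-plate vehicle control and analysed in Genedata Screener.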

[2] = tested on: MARIMO
Outline: as §1

[3] = tested on: MOLM14
Outline: as §1

[4] = tested on: OCI-AML2
Outline: as §1

SMILES | cell viability ([1]; SRSF2 genotype: SRSF2 P95H/wt) | cell viability ([1]; SRSF2 genotype: SRSF2 wt/wt) [%] | cell viability ([2]; SRSF2 genotype: SRSF2 P95H/wt) [%] | cell viability ([2]; SRSF2 genotype: SRSF2 wt/wt) [%] | cell viability ([3]; SRSF2 genotype: SRSF2 P95H/wt) [%] | cell viability ([3]; SRSF2 genotype: SRSF2 wt/wt) [%] | cell viability ([4]; SRSF2 genotype: P95H/wt) [%] | cell viability ([4]; SRSF2 genotype: wt/wt) [%]
Nc1ccc(-c2ccc3ncc4ccc(=O)n(-c5cccc(C(F)(F)F)c5)c4c3c2)cn1 [Torin 2] | 13.4% and 21.3% | 16.9 | 16.5 | 20.9 | 1.07 | 2.53 | 1.62 | 7.04
Clc1ncnc2nc[nH]c12 [6-Chloropurine] | 88.9% and 82.6% | 82.7 | 92.3 | 87 | 88.9 | 90.3 | 83.3 | 87.9
CC1=CCC(=C(C)C)C(=O)CC(C)=CCC1 [Germacrone] | 110% and 109% | 111 | 107 | 103 | 110 | 106 | 95.1 | 101
[I-].[K+] [Potassium iodide] | 100% and 96% | 100 | 107 | 105 | 106 | 100 | 102 | 112
C[C@@H]1CC[C@@]2(OC1)O[C@H]1C[C@H]3[C@@H]4CC=C5C[C@@H](O[C@@H]6O[C@H](CO)[C@@H](O[C@@H]7O[C@@H](C)[C@H](O[C@@H]8O[C@@H](C)[C@H](O)[C@@H](O)[C@H]8O)[C@@H](O)[C@H]7O)[C@H](O)[C@H]6O[C@@H]6O[C@@H](C)[C@H](O)[C@@H](O)[C@H]6O)CC[C@]5(C)[C@H]4CC[C@]3(C)[C@@]1(O)[C@@H]2C [Chonglou Saponin VII] | 0.5% and 0.49% | 0.46 | 0.43 | 0.55 | 0.44 | 0.46 | 0.37 | 0.47
CO[C@@H](C(=O)N1Cc2[nH]nc(NC(=O)c3ccc(N4CCN(C)CC4)cc3)c2C1)c1ccccc1 | 40.2% and 48.7% | 34.3 | 63.3 | 69.4 | 14.3 | 12.9 | 6.56 | 19.3
CCCN[C@H]1CCc2nc(N)sc2C1 [Pramipexole dihydrochloride] | 103% and 96.9% | 110 | 103 | 94.2 | 79.1 | 97.8 | 103 | 111
OC[C@H]1O[C@@H](OCCc2ccc(O)cc2)[C@H](O)[C@@H](O)[C@@H]1O [Salidroside (Rhodioloside)] | 101% and 105% | 102 | 106 | 104 | 105 | 109 | 101 | 94.6
COc1ccc(CCO[C@@H]2O[C@H](CO[C@@H]3OC[C@H](O)[C@H](O)[C@H]3O)[C@@H](OC(=O)/C=C/c3ccc(O)c(OC)c3)[C@H](O[C@@H]3O[C@@H](C)[C@@H](O)[C@@H](O)[C@H]3O)[C@H]2O)cc1O [Angoroside C] | 107% and 103% | 111 | 101 | 96.2 | 113 | 106 | 105 | 95.5
CC1(C)CC[C@]2(NC(=O)C(C)(F)F)CC[C@]3(C)[C@H](C(=O)C=C4[C@@]5(C)C=C(C#N)C(=O)C(C)(C)[C@@H]5CC[C@]43C)[C@@H]2C1 [Omaveloxolone (RTA-408)] | 9.19% and 4.65% | 5.62 | 1.12 | 0.48 | 0.3 | 0.25 | 0.23 | 0.32
O=C(Nc1ccccc1-c1cn2c(CN3CCNCC3)csc2n1)c1cnc2ccccc2n1 | 0.23% and 0.19% | 0.26 | 0.19 | 0.26 | 0.15 | 0.18 | 0.14 | 0.2
CS(=O)(=O)c1ccc([C@@H](O)[C@@H](CO)NC(=O)C(Cl)Cl)cc1 [Thiamphenicol (Thiophenicol)] | 86.1% and 88.3% | 87.7 | 103 | 101 | 98.5 | 96.8 | 97.3 | 91.2
C[C@@H](O)[C@H]1C(=O)N2C(C(=O)O)=C(S[C@@H]3CN[C@H](CNS(N)(=O)=O)C3)[C@H](C)[C@H]12 [Doripenem] | 98.4% and 92.9% | 97.5 | 93.2 | 102 | 99.7 | 98.3 | 89.2 | 99
C[C@@H](O)[C@H]1C(=O)N2C(C(=O)O)=C(S[C@@H]3CN[C@H](C(=O)Nc4cccc(C(=O)O)c4)C3)[C@H](C)[C@H]12 [Ertapenem sodium] | 108% and 107% | 105 | 103 | 109 | 99.6 | 107 | 97.1 | 99.8
COc1cccc(/C=N/N(C(=O)C(F)(F)F)c2ccc(C)cc2C)c1 | 90.5% and 95.3% | 99.8 | 83.5 | 102 | 98.5 | 105 | 101 | 106
O=C(NC(Cc1cc(=O)[nH]c2ccccc12)C(=O)O)c1ccc(Cl)cc1 (configuration not stated) [Rebamipide] | 99.4% and 101% | 96.4 | 96.9 | 100 | 104 | 101 | 94.8 | 102
CN(C)CCSSCCNC(=O)C1CCN(C(=O)CSc2ccc(Cl)cc2)CC1 | 82% and 85.7% | 81.6 | 68 | 86.9 | 91.8 | 95.1 | 89.8 | 79.5
O=C(O)P(=O)(O)O [Foscarnet Sodium] | 106% and 108% | 107 | 101 | 108 | 101 | 109 | 112 | 95.6
CN(NC(=O)CC(=O)NN(C)C(=S)c1ccccc1)C(=S)c1ccccc1 [Elesclomol (STA-4783)] | 28.9% and 15.4% | 51.2 | 11.8 | 21.5 | 0.35 | 0.25 | 2.86 | 12.4

Reference: the supplement of paper PMC10981050
